Test [1] concerns the target human Colony Stimulating Factor 1 Receptor (CSF1R), CSF1R (gene 1436) (UniProt P07333). Kind of test: NVS_ENZ_hCSF1R: NovaScreen (NVS) Enzymatic Assay for human Colony Stimulating Factor 1 Receptor (CSF1R) (AID 2283150). The method, boiled down:
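Cell-free recombinant human CSF1R kinase with fluorescent substrate, product separated by electrophoretic mobility shift; read 1 h after dosing. Primary screen at 25 uM in duplicate, actives then in concentration-response up to 50 uM, relative to DMSO.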

In test [2] the target is human FYN Proto-Oncogene, Src family Tyrosine Kinase (Fyn), FYN (gene 2534) (UniProt P06241). Kind of test: NVS_ENZ_hFyn: NovaScreen (NVS) Enzymatic Assay for human FYN Proto-Oncogene, Src family Tyrosine Kinase (Fyn) (AID 2283161). An outline of the steps: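 Recombinant enzyme with fluorescent substrate, product separated by electrophoretic mobility shift; read 1 h after dosing. Duplicate 25 uM single-point screen, actives retested in concentration series; loss of signal vs DMSO.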

In test [3] the target is human Janus Kinase 2 (Jak2), JAK2 (gene 3717) (UniProt O60674). Put plainly: NVS_ENZ_hJak2: NovaScreen (NVS) Enzymatic Assay for human Janus Kinase 2 (Jak2) (AID 2283169). An outline of the steps:
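Cell-free recombinant human JAK2 enzyme activity assay, fluorescence/electrophoretic mobility shift read 1 h after dosing. Screened in duplicate at 25 uM, then concentration-response up to 50 uM; activity as signal loss relative to DMSO.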

Test [4] has as its target human c-Jun N-terminal Kinases (JNK2), MAPK9 (gene 5601) (UniProt P45984). Put plainly: NVS_ENZ_hJNK2: NovaScreen (NVS) Enzymatic Assay for human c-Jun N-terminal Kinases (JNK2) (AID 2283171). The method, boiled down:
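Cell-free recombinant human JNK2 activity assay; fluorescent substrate and product separated by electrophoretic mobility shift, read 1 h after dosing. Primary duplicate screen at 25 uM; actives run in concentration-response up to 50 uM, relative to DMSO.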

Test [5] deals with Mitogen-activated protein kinase 3 (Homo sapiens) (UniProt P27361). Put plainly: NVS_ENZ_hMAPK3: NovaScreen (NVS) Enzymatic Assay for human Mitogen-Activated Protein Kinase 3 (MAPK 3) (AID 2283177). The method, boiled down: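 Cell-free enzymatic assay with recombinant protein and specific substrate; fluorescence and electrophoretic mobility shift read-out 1 h after dosing. Primary screen duplicate at 25 uM; actives then run in concentration-response up to 50 uM, loss of signal versus DMSO.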

Test [6] addresses human Dual Specificity Protein Phosphatase 3 (DUSP3), DUSP3 (gene 1845) (UniProt P51452). Put plainly: NVS_ENZ_hDUSP3: NovaScreen (NVS) Enzymatic Assay for human Dual Specificity Protein Phosphatase 3 (DUSP3) (AID 2283152).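 Also: phosphatase activity of recombinant human DUSP3 on a fluorogenic substrate without cells.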 An outline of the steps:
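Cell-free assay with recombinant human DUSP3 and fluorogenic substrate, read by fluorescence intensity. Primary screen ran duplicate at 25 uM; actives followed up in concentration series; loss of signal versus DMSO scored.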

Test [7] concerns the target human Caspase 4 (CASP4), CASP4 (gene 837) (UniProt P49662). Put plainly: NVS_ENZ_hCASP4: NovaScreen (NVS) Enzymatic Assay for human Caspase 4 (CASP4) (AID 2283143). An outline of the steps: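 The cell-free assay used E. coli-expressed enzyme with a fluorogenic substrate, read 2 h after dosing. Signal loss was scored versus DMSO. Screening was in duplicate at 25 uM, then singleton concentration-response up to 50 uM.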

In test [8] the target is human Esterase Plasma (ES), BCHE (gene 590) (UniProt P06276). Put plainly: NVS_ENZ_hES: NovaScreen (NVS) Enzymatic Assay for human Esterase Plasma (ES) (AID 2283157). The method, boiled down: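 Esterase from human plasma, cell-free, colorimetric absorbance read 0.25 h after dosing. Screened at 25 uM in duplicate, with threshold-passing chemicals run in concentration-response up to 50 uM; loss of signal fitted versus DMSO.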

The target in test [9] is human Matrix Metalloproteinase-7 (MMP7), MMP7 (gene 4316) (UniProt P09237). Kind of test: NVS_ENZ_hMMP7: NovaScreen (NVS) Enzymatic Assay for human Matrix Metalloproteinase-7 (MMP7) (AID 2283183). The method, boiled down:
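Cell-free fluorescence enzymatic assay read 1 h after compound addition, activity loss analyzed against DMSO. Primary duplicate testing at 25 uM; compounds meeting threshold rerun in singleton concentration-response up to 50 uM.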

For test [10], the target named is CDK2 (gene 1017) (UniProt P24941). Put plainly: NVS_ENZ_hCDK2: NovaScreen (NVS) Enzymatic Assay for human Cyclin-Cependent Kinase 2 (CDK2) (AID 2283144). An outline of the steps: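 Cell-free recombinant human CDK2 with fluorescent substrate, product separated by electrophoretic mobility shift; 1 hr read. Primary screen at 25 uM in duplicate, actives retested in concentration-response up to 50 uM; loss of signal versus DMSO.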

In test [11] the target is human Casein Kinase 1-delta (CK1D), CSNK1D (gene 1453) (UniProt P48730). Kind of test: NVS_ENZ_hCK1D: NovaScreen (NVS) Enzymatic Assay for human Casein Kinase 1-delta (CK1D) (AID 2283148). The method, boiled down: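 Recombinant human CK1-delta, cell-free; fluorescent substrate with electrophoretic mobility-shift separation of product, read 1 h after dosing. Single 25 uM duplicate screen, then concentration-response up to 50 uM; loss of signal vs DMSO.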

In test [12] the target is human Elastase, ELANE (gene 1991) (UniProt P08246). Put plainly: NVS_ENZ_hElastase: NovaScreen (NVS) Enzymatic Assay for human Elastase (AID 2283153). The method, boiled down:
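Cell-free elastase from human neutrophils, 1.5 h after dosing, activity read by absorbance. Primary screen in duplicate at 25 uM; hits (e.g., 30% inhibition) rerun in singleton concentration-response up to 50 uM, fitted versus DMSO.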

For test [13], the target named is human Insulin Receptor (InsR), INSR (gene 3643) (UniProt P06213). Put plainly: NVS_ENZ_hInsR: NovaScreen (NVS) Enzymatic Assay for human Insulin Receptor (InsR) (AID 2283168). An outline of the steps:
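Fluorescent substrate phosphorylation by recombinant kinase, product resolved by electrophoretic mobility shift, read 1 h after dosing. Screened in duplicate at 25 uM; hits (e.g., 30% inhibition) run in concentration-response to 50 uM; DMSO as baseline.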

Test [14] deals with human Caspase 8 (CASP8), CASP8 (gene 841) (UniProt Q14790). Kind of test: NVS_ENZ_hCASP8: NovaScreen (NVS) Enzymatic Assay for human Caspase 8 (CASP8) (AID 2283146). The method, boiled down: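 E. coli-expressed enzyme was used in a cell-free fluorogenic substrate assay read 1 h after dosing. Loss of signal was scored relative to DMSO, and the primary screen was run in duplicate at 25 uM.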

The target in test [15] is Collagenase 3 (Homo sapiens) (UniProt P45452). Put plainly: NVS_ENZ_hMMP13: NovaScreen (NVS) Enzymatic Assay for human Matrix Metalloproteinase-13 (MMP13) (AID 2283182). The method, boiled down: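 Recombinant MMP13 cleaving fluorescent substrate, cell-free, measured 1 h after dosing. Primary duplicate screen at 25 uM; actives tested in concentration-response up to 50 uM; loss of signal relative to DMSO.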

The target of test [16] is human AKT serine/threonine Kinase 2 (AKT2), AKT2 (gene 208) (UniProt P31751). Put plainly: NVS_ENZ_hAKT2: NovaScreen (NVS) Enzymatic Assay for human AKT serine/threonine Kinase 2 (AKT2) (AID 2283141). An outline of the steps: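 Cell-free fluorescence/electrophoretic mobility shift readout of recombinant human AKT2 activity, 1 h after chemical dosing. Duplicate primary screen at 25 uM, then singleton concentration-response up to 50 uM; loss of signal versus DMSO baseline.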

In test [17] the target is human Ephrin type-A Receptor 1 (EphA1), EPHA1 (gene 2041) (UniProt P21709). Kind of test: NVS_ENZ_hEphA1: NovaScreen (NVS) Enzymatic Assay for human Ephrin type-A Receptor 1 (EphA1) (AID 2283158).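 Also: activity is signal loss versus DMSO meaning EphA1 kinase inhibition.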 An outline of the steps: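 Cell-free enzymatic assay with recombinant EphA1 and fluorescent substrate; product separated by electrophoretic mobility shift, fluorescence intensity read 1 hour after dosing. Loss of signal versus DMSO baseline; primary duplicate screen at 25 uM, actives followed to 50 uM top concentration.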

Inconclusive results are not listed. Active and inactive are the calls of the source. The calls were made as follows: active = hit-call score of the fitted dose curve at least 0.9, where 1 is the maximum; inconclusive = response in the unintended direction; inactive = score below 0.9.

As a reminder, the AC50 is the concentration giving half of the maximal activity seen.

Sequence of human Esterase Plasma (ES), BCHE (gene 590) (P06276 whole entry, looked up): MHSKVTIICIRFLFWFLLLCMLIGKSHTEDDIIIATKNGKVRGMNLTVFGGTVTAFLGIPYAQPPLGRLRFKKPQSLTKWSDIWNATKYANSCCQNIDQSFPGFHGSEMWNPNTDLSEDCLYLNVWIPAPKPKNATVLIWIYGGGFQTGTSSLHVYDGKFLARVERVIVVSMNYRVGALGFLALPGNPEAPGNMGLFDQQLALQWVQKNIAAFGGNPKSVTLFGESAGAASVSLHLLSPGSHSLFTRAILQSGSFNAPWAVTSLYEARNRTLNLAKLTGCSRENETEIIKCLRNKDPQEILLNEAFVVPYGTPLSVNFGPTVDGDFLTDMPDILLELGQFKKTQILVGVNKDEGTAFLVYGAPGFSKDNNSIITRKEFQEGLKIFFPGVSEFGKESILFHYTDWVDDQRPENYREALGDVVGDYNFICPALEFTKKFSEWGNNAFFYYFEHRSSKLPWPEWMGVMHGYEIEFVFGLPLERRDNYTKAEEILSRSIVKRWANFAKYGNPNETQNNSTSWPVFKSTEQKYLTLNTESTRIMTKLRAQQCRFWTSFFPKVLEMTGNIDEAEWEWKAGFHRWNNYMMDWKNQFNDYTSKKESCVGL
Sequence of human Dual Specificity Protein Phosphatase 3 (DUSP3), DUSP3 (gene 1845) (P51452 whole entry, looked up): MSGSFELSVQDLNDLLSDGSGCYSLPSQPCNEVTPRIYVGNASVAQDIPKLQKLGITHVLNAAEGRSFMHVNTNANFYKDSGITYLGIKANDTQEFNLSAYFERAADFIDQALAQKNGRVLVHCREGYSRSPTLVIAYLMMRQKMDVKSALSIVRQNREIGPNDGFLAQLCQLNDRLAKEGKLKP
Sequence of human Casein Kinase 1-delta (CK1D), CSNK1D (gene 1453) (P48730 whole entry, looked up): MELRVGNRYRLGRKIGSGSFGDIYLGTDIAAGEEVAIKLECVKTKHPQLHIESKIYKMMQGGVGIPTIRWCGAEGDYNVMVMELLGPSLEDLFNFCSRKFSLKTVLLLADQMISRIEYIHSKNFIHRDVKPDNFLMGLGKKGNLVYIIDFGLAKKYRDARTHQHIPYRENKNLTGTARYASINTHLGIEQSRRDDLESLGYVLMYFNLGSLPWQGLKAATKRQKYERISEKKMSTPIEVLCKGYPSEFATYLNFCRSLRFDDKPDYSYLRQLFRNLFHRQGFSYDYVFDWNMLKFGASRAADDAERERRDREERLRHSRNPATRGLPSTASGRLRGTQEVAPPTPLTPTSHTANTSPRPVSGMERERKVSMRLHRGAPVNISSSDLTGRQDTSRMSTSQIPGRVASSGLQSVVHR
Sequence of human Colony Stimulating Factor 1 Receptor (CSF1R), CSF1R (gene 1436) (P07333 whole entry, looked up): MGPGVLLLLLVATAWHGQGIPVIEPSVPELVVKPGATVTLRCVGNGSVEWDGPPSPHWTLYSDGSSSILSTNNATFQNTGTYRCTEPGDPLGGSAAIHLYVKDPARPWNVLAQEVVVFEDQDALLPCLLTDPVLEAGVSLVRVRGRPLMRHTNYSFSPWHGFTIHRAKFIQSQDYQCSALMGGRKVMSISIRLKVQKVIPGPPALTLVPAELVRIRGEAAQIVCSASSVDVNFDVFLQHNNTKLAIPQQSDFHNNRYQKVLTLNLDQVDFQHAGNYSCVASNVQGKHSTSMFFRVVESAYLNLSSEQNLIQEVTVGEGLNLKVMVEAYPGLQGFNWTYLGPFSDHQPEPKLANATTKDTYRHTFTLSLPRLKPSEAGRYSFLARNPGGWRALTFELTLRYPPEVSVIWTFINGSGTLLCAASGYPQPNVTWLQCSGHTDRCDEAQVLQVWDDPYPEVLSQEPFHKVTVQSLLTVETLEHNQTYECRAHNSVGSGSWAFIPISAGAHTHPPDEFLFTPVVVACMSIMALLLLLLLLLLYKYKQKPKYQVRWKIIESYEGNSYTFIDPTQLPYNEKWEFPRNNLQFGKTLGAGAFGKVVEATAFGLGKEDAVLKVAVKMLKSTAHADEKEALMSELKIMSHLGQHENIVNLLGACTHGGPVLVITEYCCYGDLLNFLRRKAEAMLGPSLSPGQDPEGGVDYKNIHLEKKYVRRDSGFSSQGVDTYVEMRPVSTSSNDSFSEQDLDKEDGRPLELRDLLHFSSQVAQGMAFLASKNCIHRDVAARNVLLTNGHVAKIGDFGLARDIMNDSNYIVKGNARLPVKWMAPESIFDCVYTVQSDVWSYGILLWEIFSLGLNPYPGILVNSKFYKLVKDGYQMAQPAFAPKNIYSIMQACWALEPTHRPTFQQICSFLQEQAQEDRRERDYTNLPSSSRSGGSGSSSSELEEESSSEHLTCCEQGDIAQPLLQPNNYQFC
Sequence of human Caspase 4 (CASP4), CASP4 (gene 837) (P49662 whole entry, looked up): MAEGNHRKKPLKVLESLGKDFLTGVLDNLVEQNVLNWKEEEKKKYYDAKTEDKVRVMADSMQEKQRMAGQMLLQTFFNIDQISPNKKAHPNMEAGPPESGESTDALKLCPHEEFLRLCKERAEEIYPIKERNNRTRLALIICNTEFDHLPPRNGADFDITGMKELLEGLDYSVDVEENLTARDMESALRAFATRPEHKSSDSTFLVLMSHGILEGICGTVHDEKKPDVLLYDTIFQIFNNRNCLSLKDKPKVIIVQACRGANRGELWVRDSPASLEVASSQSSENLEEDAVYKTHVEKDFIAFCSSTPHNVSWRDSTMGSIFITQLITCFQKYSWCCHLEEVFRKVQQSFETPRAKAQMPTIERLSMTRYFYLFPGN
Sequence of human Insulin Receptor (InsR), INSR (gene 3643) (P06213 whole entry, looked up): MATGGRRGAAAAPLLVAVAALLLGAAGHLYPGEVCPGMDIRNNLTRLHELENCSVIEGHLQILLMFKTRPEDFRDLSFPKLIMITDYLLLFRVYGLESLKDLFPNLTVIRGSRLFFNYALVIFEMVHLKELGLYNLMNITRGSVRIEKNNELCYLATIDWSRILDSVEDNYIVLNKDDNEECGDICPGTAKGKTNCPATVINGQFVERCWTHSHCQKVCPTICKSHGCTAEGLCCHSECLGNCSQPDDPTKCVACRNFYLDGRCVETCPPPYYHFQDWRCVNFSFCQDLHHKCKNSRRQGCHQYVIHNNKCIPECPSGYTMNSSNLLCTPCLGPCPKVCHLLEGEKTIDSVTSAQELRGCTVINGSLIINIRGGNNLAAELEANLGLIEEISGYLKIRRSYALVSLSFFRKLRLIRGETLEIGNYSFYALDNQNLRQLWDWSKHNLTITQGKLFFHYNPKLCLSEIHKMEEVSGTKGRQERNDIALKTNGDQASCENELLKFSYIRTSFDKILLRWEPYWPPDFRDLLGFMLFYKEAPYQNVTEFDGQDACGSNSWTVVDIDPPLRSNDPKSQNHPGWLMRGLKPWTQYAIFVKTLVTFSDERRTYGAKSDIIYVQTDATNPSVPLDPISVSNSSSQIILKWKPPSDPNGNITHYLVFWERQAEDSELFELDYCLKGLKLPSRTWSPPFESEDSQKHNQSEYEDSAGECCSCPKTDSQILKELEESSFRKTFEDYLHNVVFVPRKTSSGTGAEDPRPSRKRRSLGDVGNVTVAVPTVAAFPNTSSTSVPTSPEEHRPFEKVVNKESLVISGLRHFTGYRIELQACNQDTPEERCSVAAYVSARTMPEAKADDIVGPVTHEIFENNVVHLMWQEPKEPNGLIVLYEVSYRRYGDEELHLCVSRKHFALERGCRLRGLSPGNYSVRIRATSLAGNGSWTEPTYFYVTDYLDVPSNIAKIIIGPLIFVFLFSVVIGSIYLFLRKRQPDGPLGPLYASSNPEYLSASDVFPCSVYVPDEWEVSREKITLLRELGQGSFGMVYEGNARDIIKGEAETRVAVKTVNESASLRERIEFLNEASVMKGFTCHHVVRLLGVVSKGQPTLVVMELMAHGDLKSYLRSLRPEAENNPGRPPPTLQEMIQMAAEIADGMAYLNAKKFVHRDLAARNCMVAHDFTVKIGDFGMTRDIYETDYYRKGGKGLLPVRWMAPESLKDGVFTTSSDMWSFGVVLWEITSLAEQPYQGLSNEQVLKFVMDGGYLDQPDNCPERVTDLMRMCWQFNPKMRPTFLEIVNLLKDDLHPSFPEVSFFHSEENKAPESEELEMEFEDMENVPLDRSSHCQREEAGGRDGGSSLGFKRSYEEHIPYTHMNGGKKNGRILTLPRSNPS
Sequence of human Elastase, ELANE (gene 1991) (P08246 whole entry, looked up): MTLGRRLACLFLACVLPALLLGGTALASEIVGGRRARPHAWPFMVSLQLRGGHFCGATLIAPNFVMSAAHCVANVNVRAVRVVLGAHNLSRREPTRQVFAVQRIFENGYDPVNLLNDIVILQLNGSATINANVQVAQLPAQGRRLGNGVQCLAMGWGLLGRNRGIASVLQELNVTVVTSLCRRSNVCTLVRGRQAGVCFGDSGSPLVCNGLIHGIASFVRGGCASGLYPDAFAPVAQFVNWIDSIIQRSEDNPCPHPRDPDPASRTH
Sequence of Mitogen-activated protein kinase 3 (Homo sapiens) (P27361 whole entry, looked up): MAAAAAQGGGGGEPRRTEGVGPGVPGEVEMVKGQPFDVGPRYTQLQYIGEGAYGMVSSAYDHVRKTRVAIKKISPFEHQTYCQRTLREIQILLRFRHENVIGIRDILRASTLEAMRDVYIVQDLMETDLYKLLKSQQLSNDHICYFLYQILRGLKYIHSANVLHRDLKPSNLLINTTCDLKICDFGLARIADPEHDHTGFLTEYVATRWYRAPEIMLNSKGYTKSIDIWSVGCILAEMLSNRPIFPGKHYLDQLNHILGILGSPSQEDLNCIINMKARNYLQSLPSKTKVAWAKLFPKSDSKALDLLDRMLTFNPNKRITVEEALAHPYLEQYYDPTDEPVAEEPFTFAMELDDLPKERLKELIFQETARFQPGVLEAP
Sequence of human Matrix Metalloproteinase-7 (MMP7), MMP7 (gene 4316) (P09237 whole entry, looked up): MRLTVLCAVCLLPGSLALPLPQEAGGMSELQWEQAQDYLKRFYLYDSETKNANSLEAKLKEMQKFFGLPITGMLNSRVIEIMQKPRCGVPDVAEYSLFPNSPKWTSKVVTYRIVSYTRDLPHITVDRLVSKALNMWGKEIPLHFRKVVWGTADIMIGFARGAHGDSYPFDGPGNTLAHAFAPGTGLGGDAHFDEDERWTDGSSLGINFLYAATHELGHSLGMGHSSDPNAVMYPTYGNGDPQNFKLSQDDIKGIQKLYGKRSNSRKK

As for `O=C(O)CC(O)(CC(=O)O)C(=O)O`, the outcome in test [1], in [2], in test [3], in test [4] and in [5] was inactive.

For `Nc1nc(Cl)nc2c1ncn2[C@H]1C[C@H](O)[C@@H](CO)O1`, the call in test [1] was inactive.

With `COC(=O)[C@H]1[C@H]2C[C@@H]3c4[nH]c5cc(OC)ccc5c4CCN3C[C@H]2C[C@@H](OC(=O)c2cc(OC)c(OC)c(OC)c2)[C@@H]1OC`, the AC50 in test [6] is 24.6 µM (active).

With `Cc1ccc(-c2cc(C(F)(F)F)nn2-c2ccc(S(N)(=O)=O)cc2)cc1`, the compound was classed as inactive in [7], in [8] and in [9].

For `COc1ccc(OC(F)(F)F)cc1CN[C@H]1CCCN[C@H]1c1ccccc1`, the outcome in [10], in test [11], in test [1] and in test [3] was inactive. The AC50 in test [8] is 1.47 µM (active).

`CCCCC(CC)COC(=O)CCCCCCCC(=O)OCC(CC)CCCC` (centres undefined): the AC50 in test [12] is 6.97 µM (active). Also, the call in test [13] was inactive.

As to `O=C(O)c1[nH]n(-c2ccc(S(=O)(=O)O)cc2)c(=O)c1N=Nc1ccc(S(=O)(=O)O)cc1`, the outcome in test [7] was inactive. The AC50 was 7.11 µM (active) in test [14], 23.6 µM (active) in test [15] and 12.3 µM (active) in test [9].

As for `CCCCCCCCCCCCCCOS(=O)(=O)O`, the AC50 in test [16] was 13.3 µM (active); in test [1], 9.44 µM (active); in test [6] it was 8.15 µM (active); in [12] it was 25.4 µM (active).

Take `Cc1c(C)c2c(c(C)c1O)CCC(C)(COc1ccc(CC3SC(=O)NC3=O)cc1)O2` (centres undefined): the result in test [6] and in [8] was inactive.

`C=CCCCCCCCCCCCC`: the call in [11] and in test [5] was inactive.

Regarding `CN(C)CCCN1c2ccccc2Sc2ccc(Cl)cc21`, the AC50 in test [6] is 10.7 µM (active); in test [8], 7.76 µM (active). For the same compound, the call in test [17] was inactive.

Take `CC(N)=O`: the compound was called inactive in test [11] and in test [13].

For the origin of these results see PubChem BioAssay (EPA / NIEHS).
